# Screening results as filed in PubChem BioAssay.
# MT1-MMP txn act: MT1-MMP promoter transcription activation; activation factor at 10 µM; HT1080 MT1-MMP promoter luciferase reporter, luminescence, overnight; active compounds read high; AID 750; hit rate 0.16% among 86,000;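 active = activation factor of at least 2 for MT1-MMP transcription at 10 µM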
# Smad3 FoxH1 inh: inhibitors of human Smad3 transcription factor binding. TR-FRET Smad3/Dy647-FoxH1 peptide binding, europium anti-His. inhibition, % at 25 µM. P84022. AID 630. hit rate 0.29% among 88,000;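 active = compounds that reduce the energy-transfer binding signal between the protein and its labelled peptide by more than half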;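 note: 0% = Smad3 plus labelled peptide maximal FRET and 100% = peptide-only background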
# HePTP inhibitor: blocks human HePTP tyrosine phosphatase | inhibition, % at 20 µM | hit rate 0.64% among 110,000 | P35236 | AID 521 | recombinant HePTP phosphatase activity, OD absorbance; in the data active = inhibition above about 50%;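 note: plate controls were vehicle for no effect and reference inhibitor for full effect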
# Target sequence (P35236 whole entry, looked up): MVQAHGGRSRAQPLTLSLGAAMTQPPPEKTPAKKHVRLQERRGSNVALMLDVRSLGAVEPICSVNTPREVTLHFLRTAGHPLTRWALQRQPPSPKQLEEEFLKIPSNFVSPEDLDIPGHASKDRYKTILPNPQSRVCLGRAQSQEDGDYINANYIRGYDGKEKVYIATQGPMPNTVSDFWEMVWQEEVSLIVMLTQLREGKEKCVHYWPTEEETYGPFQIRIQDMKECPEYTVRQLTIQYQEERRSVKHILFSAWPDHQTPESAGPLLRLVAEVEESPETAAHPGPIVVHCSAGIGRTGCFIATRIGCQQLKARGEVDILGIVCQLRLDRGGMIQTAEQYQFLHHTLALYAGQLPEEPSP
# TNAP act DEA: human TNAP activation, intermediate phosphate acceptor | P05186 | 64,000 tested, under 10 active | purified TNAP, CDP-star luminescence, 100 mM DEA, 30 min; active compounds read high; scale: 0 levamisole-inhibited, 1 vehicle-only enzyme | AID 813 | activation factor at 20 µM;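 active = activation factor of at least 2 at 20 µM, relative to controls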
# E coli RNAP: Escherichia coli RNA polymerase inhibition | P0A8V2 | E. coli RNA polymerase, fluorescence transcription assay | inhibition, %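 (tested at 10 µM)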 | hit rate 0.2% among 62,000 | AID 559; in the data active = inhibition above about 20%;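 note: 0% = enzyme without compound and 100% = no enzyme blank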
# * hit, by the source's call; · = not tested or not shown; ! = a repeat was not active; [ ] = dose if it differs, or a comment. Sampled rows, rich in hits. Any-hit rate of the full collection: about 0.8%.
SMILES,MT1-MMP txn act,Smad3 FoxH1 inh,HePTP inhibitor,TNAP act DEA,E coli RNAP
Cc1c(/C=C/c2nc3ccccc3c(=O)n2-c2ccc([N+](=O)[O-])cc2)c2ccccc2n1C,·,·,81*,·,·
CNC(=S)N(C)/N=C/c1c(Cl)cccc1[N+](=O)[O-],·,·,-15,·,·
COc1ccc(S(=O)(=O)N(CC(=O)Nc2ccc3c(c2)OCO3)c2ccc(C)cc2)cc1OC,·,·,6,·,·
CCOC(=O)c1c(CN(C)C)n(C)c2cc(Br)c(O)cc12,·,·,-16,·,·
Cc1cc(C)n(-c2cc(NCc3ccccc3)nc(-c3ccccc3)n2)n1,·,·,6,·,·
NC1=NC(=O)/C(=C/c2ccc(-c3ccc([N+](=O)[O-])cc3Br)o2)S1,·,·,100*,·,·
N#Cc1cn(-c2ccccc2)nc1-c1ccc2c(c1)OCCO2,1.5,0,4,0.9,8
COc1ccc(N2C(=O)/C(=C/c3ccc(Br)o3)SC2=S)cc1,·,·,51*,·,·
COc1cc(C(=O)O)c(-n2c(C)ccc2C)cc1OC,·,·,41,·,·
Nc1c(N2CCCC2)cc(Cl)c2nonc12,1.1,58*,4,0.9,-5
O=C(O)C1C2CCC(C2)C1C(=O)NCc1cccs1 (centres undefined),·,·,3,·,·
COc1ccc(C(=O)NC2CCSC2=O)cc1[N+](=O)[O-] (centres undefined),·,·,-7,·,·
NS(=O)(=O)c1cc(Br)c(N=Nc2ccc(O)c3ncccc23)c(Br)c1,·,77*,·,·,·
Cc1ccc(N2C(=O)/C(=C\c3ccc(-c4ccc(Cl)c(C(=O)O)c4)o3)C(=O)NC2=S)cc1,·,·,66*,·,·
COc1cccc(-n2cnc3cccc(N)c32)c1,1.1,·,92*!,1,8
COc1ccc(N(C(=O)c2ccco2)S(=O)(=O)c2cccs2)cc1,1,1,-10,0.9,1
O=C(Nc1nnc(CSCc2ccccc2F)s1)C1CCCCC1,·,·,8,·,·
O=C1CC(c2ccc3c(c2)OCO3)C2=C(CCCC2=O)N1 (centres undefined),1.1,-6,-4,1,-7
CC(=O)c1ccc(Oc2cc(-c3ccccc3)nc(C)n2)cc1,·,·,-9,·,·
COc1ccc(N2C(=O)c3ccc(C(=O)Nc4cc(Cl)ccc4C(=O)O)cc3C2=O)cc1,·,·,102*,·,·
CC(=O)c1cc2c(O)c(O)ccc2o1,1.2,9,-4,0.9,21*
CCN(CC)CCOC(=O)c1c(C)oc2ccc(O)cc12,1,-10,-7,1,6
Cc1c(/C=C2\C(=O)NC(=O)N(c3ccc(Cl)cc3)C2=O)c2ccccc2n1C,·,·,4,·,·
Cc1nc2nc(-c3ccccc3)nn2c(C)c1Cl,2.2*,-2,4,1,5
O=C(/C=C/c1ccco1)Nc1ccccc1C(=O)O,·,·,96*,·,·
SMILES,MT1-MMP txn act,Smad3 FoxH1 inh,HePTP inhibitor,TNAP act DEA,E coli RNAP
Cc1ccc(N(CC(=O)Nc2cc(Cl)cc(Cl)c2)S(C)(=O)=O)cc1Cl,·,·,-10,·,·
CCCCn1c(NC(=O)c2ccccc2Cl)c(C#N)c2nc3ccccc3nc21,1.1,80*,1,1,4
O=C(/C=C/c1ccc2c(c1)OCO2)N1CCC(CN2C(=O)c3cccc4cccc(c34)C2=O)CC1,·,·,3,·,·
O=C(CN1C(=O)c2ccccc2S1(=O)=O)N1CCOCC1,2.1*,-9,-12,1,0
CC(=O)Nc1cc(-c2ccc(C)cc2)nn1Cc1ccccc1,·,·,104*,·,·
CCNC(=O)/C(C#N)=C/c1ccc(Cl)cc1Cl,·,·,-2,·,·
CN(/C=C/C=C1\CC/C(=C\C=C\N(C)c2ccccc2)C1=O)c1ccccc1,·,·,98*,·,·
CCOC(=O)C(=CC1=C/C(=C/N(C)C)C(=O)O1)C(=O)OCC,·,·,81*,·,·
CCc1cc2c(=O)c(-c3nc4ccccc4s3)c(C)oc2cc1OS(C)(=O)=O,·,·,-12,·,·
O=C(CSc1nc2ccccc2n1Cc1ccccc1)N/N=C/c1cccc(O)c1,·,·,4,·,·
Cc1ccc([N+](=O)[O-])cc1-c1ccc(/C=C2/C(=O)NN(c3ccc(Cl)cc3)C2=O)o1,·,·,94*,·,·
O=C(CSc1ccccn1)Nc1ccc2c(c1)C(=O)c1ccccc1C2=O,·,·,105*,·,·
CCOc1ccc(N2C(=O)NC(=O)/C(=C/c3ccc(-c4ccc(C(=O)O)c(Cl)c4)o3)C2=O)cc1,·,·,103*,·,·
O=C(/C=C\c1ccc(-c2cc(Cl)ccc2Cl)o1)c1ccccc1,·,·,-2,·,·
O=C(Nc1ccc(-c2nc3ccc(NC(=O)c4cccs4)cc3[nH]2)cc1)c1cccs1,0.9,54*[fluorescence artefact?],·,·,·
O=C(c1ccc(S(=O)(=O)c2ccccc2)cc1)N1CCOCC1,·,·,4,·,·
CCCCN1C(=O)/C(=C\c2ccco2)SC1=S,·,·,-7,·,·
CC1=C/C(=N\N=C2\NC(=O)C(CC(=O)Nc3ccc(Cl)cc3)S2)CC(C)(C)C1 (centres undefined),·,·,-5,·,·
O=S(=O)(O)c1cc(S(=O)(=O)O)c2c(N=Nc3cccc4ccccc34)c(O)ccc2c1,·,85*,·,·,·
O=C(O)C1Nc2ccc([N+](=O)[O-])cc2C2C=CCC12 (centres undefined),·,·,104*,·,·
O=C(N/N=C\c1c(F)cccc1Cl)c1cnccn1,·,·,-11,·,·
COc1nc(Cl)nc(Cl)c1Cl (tested in a mixture with another compound),·,83*,·,·,·
CC(NC(=O)c1cc2ccccc2o1)C(=O)O (centres undefined),1.1,3,5,1,44*
CC1=CC(C)C2C(=O)N(Cc3ccc[n+](C)c3)C(=O)C2C1 (centres undefined),·,·,-17,·,·
CCn1c(SCC(=O)NC(=O)Nc2ccc3c(c2)OCCO3)nnc1-c1cccs1,1.2,10,-5,1,22*
SMILES,MT1-MMP txn act,Smad3 FoxH1 inh,HePTP inhibitor,TNAP act DEA,E coli RNAP
O=C(NCc1cn2ccsc2n1)c1cccc(C(F)(F)F)c1,1.1,-8,4,1,22*
Cc1onc(-c2ccccc2Cl)c1C(=O)N1CCN(c2ccccc2F)CC1,·,·,104*,·,·
Cc1ccc(-c2ccccc2)n1-c1cccc(C(=O)O)c1,·,·,3,·,·
CC(=O)O[C@H]1CC[C@@]2(C)C(=CC[C@@H]3[C@H]4CC[C@@H](c5cc(C(F)(F)F)n(C(C)=O)n5)[C@]4(C)CC[C@H]32)C1,·,-6,·,·,·
CC(C)c1ccc(-c2cc(C(=O)O)c3ccccc3n2)cc1,·,·,1,·,·
O=C1NCC(Cn2c3ccccc3c3ccccc32)O1 (centres undefined),·,·,104*,·,·
O=C(O)CCCC(=O)OCc1ccco1,·,·,102*,·,·
O=C(NCCCn1ccnc1)Nc1cccc2ccccc12,2.1*,4,·,·,·
O=C(O/N=C(/c1ccncc1)c1ccc([N+](=O)[O-])cc1)c1cccc(Br)c1,·,·,1,·,·
CC(=O)c1cccc2c(O)c(C3=Nc4ccccc4C3=O)[nH]c12,2.3*,0,·,·,·
Cc1c(-c2cccc(Cl)c2)nc2ccccc2c1C(=O)O,·,·,105*,·,·
Cc1nc2nc(-c3ccc(Cl)cc3)nn2c(C)c1Cl,1.7,1,·,·,·
O=C(Nc1cccc([N+](=O)[O-])c1)C1C(c2ccccc2)C1(Cl)Cl (centres undefined),·,·,0,·,·
CN1CCN(C(=O)CC23CC4CC(CC(C4)C2)C3)CC1,1.1,-12,104*!,1,4
Cc1ccc(C(C)C)c(OCC(=O)Nc2ccc(NC(=O)c3ccco3)cc2)c1,·,·,-2,·,·
CC(c1ccccc1)C1CC(=O)N(C2CCCCC2)C1=O (centres undefined),1,54*,·,·,·
